Screening data deposited in PubChem BioAssay by several laboratories.
CSC inhib: cancer stem cell inhibition; inhibition, % at 7.5 µM; AID 2717; cancer stem cell-like cells viability, luminescence; actives 1.1% (n = 300,000); in the data active means inhibition above about 75%; tested in HMLE shEcad cells
Beta apoptosis: blocks beta cell apoptosis; INS-1E cytokine-induced death, ATP luminescence, 48 h; percent of positive-control rescue, neutral wells zero; actives 0.8% (n = 300,000); protection from apoptosis, % (test concentration not listed);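 active means Every replicate reaches about 75%, or at least half do and their mean reaches it too, limit read from the data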;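 further: 0% = cytokine-treated negative control wells and 100% = positive control rescue; higher means more ATP so stronger rescue from cytokine killing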
Mdm2 MdmX PPI: inhibitors of human Mdm2/MdmX interaction; O15151+Q00987; SaOS-2 split-luciferase Mdm2/MdmX complementation, luminescence; inhibition, % at 8 µM; actives 3% (n = 330,000); AID 485346;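 active means inhibition of at least 50% at 8 µM in the primary screen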
Calb FLC: C. albicans growth modulation with fluconazole; actives 0.57% (n = 300,000); C. albicans CaCi-2 (fluconazole-resistant clinical isolate) + fluconazole, Alamar Blue growth, 48 h; AID 1979; growth inhibition, % (no concentration beside the values);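 active means growth inhibition above about 58% in most replicates, limit read from the data, passing the limit was not always enough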;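 further: all wells also contain fluconazole at 8 µg/ml as a sub-toxic cotreatment; 0% = median of DMSO wells and 100% = median of geldanamycin control wells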
MPTP block: inhibitors of mitochondrial permeability transition pore; isolated mouse mitochondria, Ca2+ swelling absorbance, 30 min; inhibition, % at 10 µM; actives 1.4% (n = 360,000);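 active means inhibition of 50% or more, scaled per plate between neutral and stimulator controls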;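 further: 0% = DMSO wells given calcium and 100% = 1 mM EGTA wells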
Rh123 counter: Rhodamine 123 counter-screen of mitochondrial pore hits. actives 78% (n = 5,000). isolated mitochondria, membrane potential, Rhodamine 123 fluorescence. inhibition, % at 10 µM. shares compounds with MPTP block; in the data active means inhibition above about 22%;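 further: 0% = DMSO vehicle and 100% = positive control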
MPTP swell DR: dose response confirmation of mitochondrial permeability transition pore inhibitors. shares compounds with MPTP block. isolated mitochondria swelling, absorbance. IC50, µM. actives 58% (n = 780). AID 651561; in the data active means IC50 below about 20 µM
MPTP cs DR: active in counter-screen for permeability transition pore inhibitors. shares compounds with MPTP block. isolated mitochondria counterscreen, fluorescence read-out. IC50, µM. actives 49% (n = 780). AID 651564; in the data active means IC50 below about 80 µM
The depositor's hits bear a star; i = inactive; . = not tested or not shown. Only some compounds are listed: those with a hit (about 4.8% of all), similar ones and a draw of the others.

SMILES	CSC inhib	Beta apoptosis	Mdm2 MdmX PPI	Calb FLC	MPTP block	Rh123 counter	others
CC12CCC(O)CC1CCC1C2CCC2(C)C(C(=O)CO)CCC12 (configuration not stated)	.	.	.	.	2	.
CCC(c1nnnn1C1CCCCC1)N1CCC2(CC1)C(=O)NCN2c1ccccc1 (configuration not stated)	.	.	.	.	1	.
c1ccc2c(CNC3CCCCCC3)c[nH]c2c1	3	50	42	.	71*	-6	MPTP swell DR=8.7*;MPTP cs DR=73*
CN(C)C(=O)Oc1ccc(C(=O)c2ccccc2)cc1	-5	1	-5	-23	-2	.
O=C(Nc1cccc(Cl)c1)OC1CN2CCC1CC2 (configuration not stated)	18	.	30	-8	92*	88*
CC(C)C[C@@H]1COc2cccc(N3CCN(C)CC3)c2S(=O)(=O)N1	.	.	.	.	0	.
Clc1cccc(N2CCNCC2)c1Cl	-3	.	20	1	-4	.
CN(C)CCOc1ccc(/C(=C(/CCCl)c2ccccc2)c2ccccc2)cc1	.	.	3	.	106*	-16	MPTP swell DR=6.7*;MPTP cs DR=41*
Oc1cc(Cl)c(Cl)c(Cl)c1Cl	.	.	.	.	79*	99*
CC(NCc1ccc(Cl)cc1Cl)C(O)c1ccccc1 (configuration not stated)	0	-1	-23	2	1	.
O=C(Nc1ccccc1Cl)OC1CN2CCC1CC2 (configuration not stated)	-13	.	-25	-4	0	.
O=C(Nc1ccc(Cl)cc1)N1CC2CC(C1)c1cccc(=O)n1C2 (configuration not stated)	-8	-7	13	-7	60*	103*
Cc1cc(C)c(C)c(C(O)(C(=O)O)c2ccccc2)c1 (configuration not stated)	.	.	.	.	0	.
O=C(Nc1ccc(Br)cc1)N1C[C@H]2C[C@@H](C1)c1cccc(=O)n1C2	-8	.	10	-6	-3	.
C[C@]12CCC3C(CC[C@H]4C[C@@H](O)CC[C@]34C)C1C[C@H](Br)[C@@H]2O (some centres not stated)	19	6	10	.	2	.
O=C1NC(=S)SC1=Cc1ccc(N(CCCl)CCCl)cc1	.	.	.	.	53*	67*
Cc1cc2c(C(C)C)c(O)c(O)c(C=O)c2c(O)c1-c1c(C)cc2c(C(C)C)c(O)c(O)c(C=O)c2c1O	.	.	.	.	85*	19
O=C1NCN(c2ccccc2)C12CCN(C(c1nnnn1-c1ccc3c(c1)OCCO3)C1CC1)CC2 (configuration not stated)	.	.	.	.	1	.
O=[N+]([O-])c1ccc(N2CCCC(C(F)(F)F)C2)c2ccncc12 (configuration not stated)	-4	29	40	-14	77*	90*
N#CC1c2ccccc2-n2nncc2CN1Cc1cc(Cl)cc(Cl)c1 (configuration not stated)	.	.	.	.	-2	.
COC(=O)C1=C(c2cccc(OCc3ccccc3)c2)C[C@@H]2CC[C@H]1N2C(=O)NCc1ccc2[nH]ccc2c1	31	2	23	.	0	.
Cc1cc(C(=O)OCC(=O)Nc2ccccc2F)c(C)n1C1CC1	.	.	-44	.	0	.
O=C1NC(=O)C(=Cc2ccc(-c3ccccc3[N+](=O)[O-])o2)C(=O)N1	20	-2	3	-4	51*	47*
CC(NCc1cccc(Cl)c1Cl)C(O)c1ccccc1 (configuration not stated)	-7	0	-1	-6	72*	-3	MPTP swell DR=>100;MPTP cs DR=>80
CCCCn1c(NC(=O)c2ccc(Br)o2)c(C(=O)OCC)c2nc3ccccc3nc21	13	6	10	.	4	.
SMILES	CSC inhib	Beta apoptosis	Mdm2 MdmX PPI	Calb FLC	MPTP block	Rh123 counter	others
C[C@]12CCC3C(CC[C@@H]4C[C@@H](O)CC[C@]34C)C1CC[C@@H]2O (some centres not stated)	.	.	.	.	-1	.
O=[N+]([O-])c1ccc(N2CCCCC2)c2ncccc12	-11	-4	10	0	-4	.
CCOc1cc(C2NCc3ccccc3-n3cccc32)ccc1O (configuration not stated)	1	-5	8	3	88*	-8	MPTP swell DR=7.1*;MPTP cs DR=>80
O=C(Nc1ccc(Cl)cc1)OC1CN2CCC1CC2 (configuration not stated)	18	-10	-23	3	78*	93*
COC(=O)C1=Nc2ccccc2/C1=C\c1c(O)n(-c2cc(OC)ccc2OC)c(=O)[nH]c1=O	8	0	12	15	58*	-3	MPTP swell DR=i;MPTP cs DR=>80
CCCCn1c(NS(=O)(=O)c2ccccc2)c(C(=O)OCC)c2nc3ccccc3nc21	18	-3	.	.	59*	50*
C[C@H](CO)N1C[C@H](C)[C@@H](CN(C)C(=O)Oc2ccc3ccccc3c2)OCc2cn(nn2)CCCC1=O	.	.	.	.	-1	.
c1ccc2c(N3CCNCC3)cccc2c1	-6	-13	32	.	70*	-5	MPTP swell DR=19*;MPTP cs DR=>80
CN1CCC(N(C)c2nc(-c3ccc([N+](=O)[O-])cc3)nc3ccccc23)CC1	.	.	.	-1	102*	-16
CCOc1cccc(C2NCc3ccccc3-n3cccc32)c1O (configuration not stated)	-4	-3	18	-2	1	.
COc1ccc2c(c1)[C@@]13CCC=C[C@H]1[C@@H](C2)NCC3	-10	1	22	.	55*	-6	MPTP swell DR=i;MPTP cs DR=>80
CC(=O)c1cn(CCCOc2ccccc2)c2ccccc12	.	30	17	-1	82*	56*
COc1ccc2c(c1)C13CCN(C)C(C2)C1CCC1(C3)OCCO1 (configuration not stated)	.	.	.	.	-1	.
CN(C)CCOC(=O)c1cn(Cc2ccccc2)c2ccccc12	59	6	-9	-13	59*	-8	MPTP swell DR=18*;MPTP cs DR=>80
CCOC(=O)C1(CCc2ccccc2)CCN(Cc2ccc3c(c2)OCCO3)CC1	43	.	15	-30	28	.
Nc1c2c(nc3sc4c(c13)CCCCC4)CCCC2	10	3	-29	-12	88*	80*
CCOC(=O)C1(CCOc2ccccc2)CCN(Cc2ccc(C)s2)CC1	41	19	17	-18	65*	82*
N#CC1c2ccccc2-n2nncc2CN1C(=O)c1ccccc1F (configuration not stated)	.	.	.	.	0	.
Cc1[nH]n(-c2ccccc2)c(=O)c1C(c1ccc([N+](=O)[O-])cc1)c1c(C)[nH]n(-c2ccccc2)c1=O	37	-4	19	-19	96*	76*
O=C1NC(=O)C(=Cc2ccc(-c3cc(Cl)ccc3[N+](=O)[O-])o2)C(=O)N1	.	.	.	27	31	.
O=C1N(c2ccc(Cl)cc2)C(c2cccnc2)N2CCCN12 (configuration not stated)	5	-4	-17	-6	67*	104*
